Compound activity (PubChem BioAssay)
SARS PLpro yeast – SARS-CoV PLP inhibition in yeast; Potency, µM (titrated, usually from 32.9 µM), inactives show at the top dose activity, positive = growth rescue, most hits filed as activators; 0.19% of 330,000 active; S. cerevisiae expressing SARS-CoV PLpro, growth rescue; calls by dose curve; also: potency is read from the fitted curve at half-maximal effect; 0% is about no effect; nearly all actives have a fitted effect of over 55% in size
HCV inhibitor – inhibitors of hepatitis C virus infection; 3.4% of 340,000 active; Huh7.5.1 HCVcc-Cre infection, luciferase reporter, 44 h; Potency, µM (top dose mostly 41.8 µM), inactives show at the top dose activity change, negative = inhibition, actives largely listed as inhibitors; active = well fitted inhibition curve with a large enough effect; inconclusive = small, poorly fitted or top-dose-only effect, or another doubt; inactive = no such curve, though single readings can be large or run the other way; also: potency is read from the fitted curve at half-maximal effect; % is scaled to controls: 0 for no effect and ±100 for the full control effect
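Infectious HCVcc-Cre (~0.5 moi) was added to cells just after compound, with cells seeded 4 h earlier at 1,000 per well. Luciferase activity after 44 h culture reported infection; substrate was incubated 15 min at room temperature before reading.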
FMDV antiviral – blocks foot and mouth disease virus | Potency, µM (doses to about 57.9 µM), for inactives: at the highest dose activity change, negative = inhibition, hits mostly inhibitors | FMDV antiviral cell-based qHTS | 1.2% of 410,000 active | AID 1159524; calls by dose curve; tested in HEK293T cells; also: read-out not given here; potency is read from the fitted curve at half-maximal effect; % is scaled to controls: 0 for no effect and ±100 for the full control effect; nearly all actives have a fitted effect of over 45% in size
MARV entry inh – inhibitors of Marburg virus binding or cell entry | 1.8% of 300,000 active | Potency, µM (titrated, usually from 37.8 µM), for the others: at the highest dose activity change, negative = inhibition, actives largely listed as inhibitors | AID 540276 | Marburg virus pseudotyped entry inhibition, cell reporter; calls by dose curve; tested in HEK293 cells; also: potency is read from the fitted curve at half-maximal effect; % is scaled to controls: 0 for no effect and ±100 for the full control effect
LASV entry inh – inhibitors of Lassa virus binding or cell entry; Lassa virus pseudotype entry inhibition, cell reporter; Potency, µM (top dose mostly 37.9 µM), for the others: top-dose activity change, negative = inhibition, usual class: inhibitors; 1.2% of 300,000 active; AID 540256; calls by dose curve; tested in HEK293 cells; also: potency is read from the fitted curve at half-maximal effect; % is scaled to controls: 0 for no effect and ±100 for the full control effect; nearly all actives have a fitted effect of over 50% in size
HCMV antiviral – inhibitors of human cytomegalovirus; AID 1259415; 4.5% of 410,000 active; activity change, negative = inhibition, % at 57.5 µM; HFF cells, HCMV-luciferase reporter, 72 h; active compounds read low; in the data active = activity change below about -60%; inconclusive = no clear call, values can overlap the other calls; inactive = above about -39%; also: % is scaled to controls: 0 for no effect and ±100 for the full control effect
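Two-dose cell screen: HFF monolayers treated with compounds and infected with luciferase-expressing HCMV at 1 PFU/cell, 72 h at 37C, then lysed for luciferase measurement.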
An asterisk follows results filed as active; ? = inconclusive; · = no result given; [ ] = another dose, or the depositor's remark. The list is not random: actives were taken first. Their share in the collection is about 8%.

SMILES | SARS PLpro yeast | HCV inhibitor | FMDV antiviral | MARV entry inh | LASV entry inh | HCMV antiviral
Cc1ccccc1NC(=O)CSc1nc2ncc(Cl)cc2[nH]1 | -2% | -11% | -1% | · | · | -13
COc1ccc(C(CNC(=S)NCc2ccccc2)N2CCCC2)cc1 (stereo not drawn) | 2% | 10% | 41% | ? | ? | -36
Fc1ccc(NC(=S)Nc2cccc(Cl)c2)cc1 | -29% | ? | 41% | 3% | -2% | -73*
C/C=C/c1ccc(OCC(=O)O)c(OC)c1 | 1% | 10% | -12% | 13% | 1% | 0
CC(c1ccccc1)N1C(=O)/C(=C/c2ccncc2)SC1=S (stereo not drawn) | -3% | ? | 32µM* | · | · | -2
O=C(CSC1=Nc2ccccc2C2CC=NN12)Nc1ccc2c(c1)OCO2 (stereo not drawn) | -3% | ? | 20µM* | ? | -2%[46.1 µM] | 50
CCCCCCCN1C2=NCCCN2c2ccccc21 | -3% | 10µM* | ? | ? | ? | ?
Cc1noc(-c2ccc(-c3noc(-c4ccccc4)n3)cc2)n1 | · | · | 33% | · | 2%[46.1 µM] | 50
CC(C)n1c(SCC(=O)Nc2ccc(F)cc2)nc2c(oc3ccccc32)c1=O | · | · | 0% | 6%[46.1 µM] | · | -19
CC(C)CCNc1nc(Nc2ccccc2)c2cnn(C)c2n1 | · | · | -10% | · | 27%[46.1 µM] | 52
Cc1occc1C(=O)N/N=C/c1c(O)ccc2ccccc12 | 14% | ? | 53% | 3.5µM* | ? | -101*
Nc1nonc1C(=O)NCCNCc1c(OCc2ccccc2F)ccc2ccccc12 | 0% | 14µM* | ? | ? | ? | 6
COC(=O)c1ccc(C2Nc3c(C)cc(C)cc3C3C=CCC32)cc1 (stereo not drawn) | · | · | -17% | -16%[46.1 µM] | -2%[46.1 µM] | -4
COC(=O)[C@@]1(Cc2ccc(F)cc2)[C@H]2c3cc(C(=O)N(C)C)n(Cc4ccc(Cl)c(C(F)(F)F)c4)c3C[C@H]2CN1C(=O)c1ccccc1 | · | · | -14% | · | · | -25
CNc1oc(-c2cccs2)nc1S(=O)(=O)c1ccccc1 | 1% | -6% | 16% | 1%[46.1 µM] | · | -9
CN(C(=O)c1ccc(-c2nn(C)c(=O)c3ccccc23)cc1)C1CCCCC1 | -3% | ? | 22µM* | ? | ? | -38
CC(C)Cc1ccc(CN2CCCC(NC(=O)c3cccc(-n4cnnc4)c3)C2)cc1 (stereo not drawn) | -1% | ? | ? | ? | -19% | -60*
CN1CCN(c2ncc3nc(-c4ccc(F)cc4)c(=O)n(C4CC4)c3n2)CC1 | · | · | -16% | · | · | ·
Cc1nc(Nc2cccc(Cl)c2)c2oc3ccccc3c2n1 | -6% | -27% | -25% | ? | ? | -3
CC(C)Cn1c(=O)c2ccccc2n2c(CCC(=O)NCc3ccccc3Cl)nnc12 | · | · | -11% | 2%[46.1 µM] | · | 30
Cc1sc(NC(=O)CCl)c(C(=O)c2ccccc2)c1C | -16% | ? | ? | 2% | ? | -23
Cn1c(SCC(=O)Nc2ccccc2Oc2ccccc2)nnc1C1CC1 | -4% | -4% | -10% | · | · | -10
CCOC(=O)N1CCN(S(=O)(=O)c2ccc(C)c([N+](=O)[O-])c2)CC1 | -1% | -12% | -21% | ? | 6% | -62*
O=C1CC(c2ccccc2)CC2=C1C=Nc1ccccc1N2 (stereo not drawn) | -1% | -27% | ? | ? | ? | -77*
CC(=O)NNc1nc(-c2ccc(NC(C)=O)cc2)cs1 | -13% | 8% | -16% | 25% | 12% | ?
SMILES | SARS PLpro yeast | HCV inhibitor | FMDV antiviral | MARV entry inh | LASV entry inh | HCMV antiviral
CS(=O)(=O)c1ccc2nc(NC(=O)Nc3cccc(Cl)c3)sc2c1 | 3% | 11µM* | -5% | ? | ? | -38
C(=NN1CCCCCC1)c1ccc2ccccc2n1 | · | -1% | 100µM* | 2.5µM* | ? | -92*
Cc1nc(C)c(-c2ccc(SCC(=O)Nc3cccc(Cl)c3)nn2)s1 | 2% | 10µM* | ? | 1%[46.1 µM] | -1%[46.1 µM] | 7
CCc1nc(SCc2nc3ccccc3[nH]2)c2oc3ccccc3c2n1 | 1% | 7.9µM* | ? | ? | -8% | ?
Cc1c(C(=O)O)oc2ccc(S(=O)(=O)N3CCCC3)cc12 | 8% | 17% | -11% | · | · | -36
Oc1ccc(CCNc2c3ccccc3nc3ccccc23)cc1O | -9% | -28% | -15% | 10µM* | ? | -100*
CCOc1ccc(/C=N/NC(=O)Cc2ccccc2)cc1CN1CC2CC(C1)c1cccc(=O)n1C2 (stereo not drawn) | 0% | 7.9µM* | -3% | -6% | · | -33
CCN(CC)CCNc1nc(-n2nc(C)cc2C)nc2sc3c(c12)CC(C)(C)OC3 | -1% | 11µM* | 1% | ? | 7.9µM* | -64*
CN(Cc1ccccc1)C(=O)Cn1c(=O)oc2cc(S(=O)(=O)NCc3ccccc3)ccc21 | 8% | 14µM* | 0% | 0% | · | -71*
CN(C)S(=O)(=O)c1ccc(Cl)c(NC(=O)CSc2nc3c(cc2C#N)C(=O)CCC3)c1 | 20% | 9% | -16% | 0% | -10% | -20
O=C(OCc1ccccc1C(F)(F)F)c1cc([N+](=O)[O-])ccc1N1CCOCC1 | -13% | ? | -10% | ? | ? | -12
CCN(CC)S(=O)(=O)c1ccc(C(=O)/C=C/c2ccc(-c3ccc([N+](=O)[O-])cc3)o2)cc1 | -1% | -14% | -11% | · | · | 6
CCCCOc1ccc(CSCCN)cc1Cl | -1% | ? | 43% | · | · | -3
CCOc1ccc(C(=O)O/N=C(\N)c2ccccn2)cc1OCC | -11% | 13µM* | 26% | · | · | 42
COc1ccc(NC(=O)CN(C)S(=O)(=O)c2ccc3nc(C)sc3c2)cc1 | · | · | -13% | · | -21%[46.1 µM] | -23
CSCCC(c1nnnn1-c1c(C)cccc1C)N1CCN(C/C=C/c2ccccc2)CC1 (stereo not drawn) | · | · | -16% | · | · | -18
COc1ccc(CCNC(=O)c2ccc3c(c2)N(Cc2ccccc2)CCS3)cc1OC | 1% | 10µM* | ? | ? | ? | 0
Cn1cc(CN2CCC(C(=O)Nc3cccc(-c4cccc(F)c4)c3)CC2)cn1 | 7% | 10µM* | -12% | · | · | -1
CCS(=O)(=O)c1nc(S(=O)(=O)c2ccc(C)cc2)c(N2CCC(C)CC2)s1 | 0% | ? | -19% | · | · | ?
COc1cc(OC)c(C(=O)/C=C/c2ccc(OCc3ccccc3)c(OC)c2)c(OC)c1 | -4% | ? | ? | 11µM* | ? | ?
CN(C)C(CNC(=O)c1cc(S(=O)(=O)N(C)c2ccccc2)ccc1Cl)c1ccccc1 (stereo not drawn) | 0% | 7.1µM* | -28% | ? | ? | ?
Cc1nn2c(=O)cc(COC(=O)c3ccc(NC(=O)COc4ccc(Cl)cc4)cc3)nc2s1 | · | · | 16µM* | · | ? | -84*
CC12Cc3cn[nH]c3C=C1CCC1C2CCC2(C)C1CCC2(C)O (stereo not drawn) | · | -7% | -14% | -12%[46.1 µM] | -10%[46.1 µM] | -2
